# Experimental data from ChEMBL document CHEMBL4513216, “Probing the Open Global Health Chemical Diversity Library for Multistage-Active Starting Points for Next-Generation Antimalarials” (ACS Infect Dis, 2020).
# Among all 68,000 compounds or so, about 2,700 (4%) showed an effect of 50% or more. For the sample, strong results were picked, then their nearest neighbours and some compounds at random.
# Tested on: Plasmodium berghei
# Test: Screen against P. berghei liver stage (PbLuc), transformed with Luciferase, at 2uM
# Type: functional, HepG2
# Settings: tested at 2 uM
row,Compound,INHIBITION [%]
1,Cc1cccc(Nc2ccc(C3CCCCN3)cn2)n1 (stereo not given),30.53
2,Cc1cccc(CN2CC[C@H]3[C@H]2CCN3C(=O)c2cnn(C)c2)n1,51.4
3,COc1ncccc1NC(=O)N(Cc1ccc(C)o1)C1CC1,51.21
4,Nc1nc(C2CCN(C(=O)c3cncs3)CC2)cs1,0.14
5,Cc1cccc(C(=O)N2CCN(C)CC2)c1NC(=O)c1ccncc1,29.22
6,CC(C)CCN1CC2(CCCN(C(=O)CNC(=O)N(C)C)C2)CCC1=O (stereo not given),58.03
7,COc1ccccc1C1(CNc2ccc(C(=O)N(C)C)cn2)CC1,50.61
8,CCn1c(SCC(N)=O)nnc1C(C)NC(=O)c1ccc(Cl)cc1 (stereo not given),11.4
9,Cc1noc(C)c1CCC(=O)N1CCCC(n2ccnc2C)C1 (stereo not given),11.18
10,O=C(Cn1nc2c(cc1=O)CCCC2)NC(C(=O)O)c1ccccc1 (stereo not given),25.23
11,CC(C)(NCCCOc1ccc(C#N)cc1)c1nccs1,9.27
12,Cc1ccccc1C(C)NC(=O)Cc1c(C)nc2cc(=O)[nH]n2c1C (stereo not given),-18.39
13,Cc1nc(C(C)C)sc1C(=O)NCCSc1ccccn1,-103.61
14,Cc1ccc(S(=O)(=O)Nc2ccc(-n3cccc3C(=O)O)c(C)c2)s1,-1.14
15,Cc1ccc(NC(=O)N2CCOC(C(N)=O)C2)cc1C(F)(F)F (stereo not given),33.11
16,Cc1cc(C)c(CNC(=O)N(C)Cc2cccc(F)c2)c(=O)[nH]1,-9.17
17,Cc1ccccc1-c1noc(C2CC(C(C)C)=NO2)n1 (stereo not given),-10.37
18,CCN1CCC(CNC(=O)C2(c3ccc(F)cc3)CC2)C1 (stereo not given),20.41
19,CC(=O)N1CCC2(CC1)CN(CC(C)C)CC21CCNC1=O (stereo not given),63.35
20,Cc1nc2n(n1)CC(NCC(=O)Nc1cc(C)on1)CC2 (stereo not given),-2.87
21,N#Cc1cccc(N2CCC3(CCC(=O)N(CC(N)=O)C3)CC2)n1,-30.57
22,CCC(C)(CNC(=O)Nc1nccs1)N1CCOCC1 (stereo not given),21.24
23,Cc1cnn(CC2CCCCN2CC(=O)NCc2ccccn2)c1 (stereo not given),16.6
24,Cc1nnc(CN2CCCC2c2ccc(C(C)(C)C)cc2)o1 (stereo not given),29.19

row,Compound,INHIBITION [%]
1,Cc1noc(C)c1CN1CCC(c2nc3cc(Cl)ccc3o2)CC1,32.43
2,Cc1ccc(CN2C[C@@H](OCc3csc(C)n3)[C@H]3COC[C@H]32)s1,9.36
3,Cc1ccc(N2CCCC(NCc3cccc4c3OCO4)C2)nn1 (stereo not given),56.02
4,CCC(CC)c1nnc(NC(=O)N2CCC(C(N)=O)CC2)s1,23.45
5,CCCc1cc(C(=O)N2CCC3(CC2)CN(CCN(C)C)C(=O)O3)no1,28.73
6,COCC1CC2(CCN(Cc3ccc(OC)cc3)CC2)CN1C(C)C (stereo not given),2.07
7,CCN(Cc1cc(F)c(OC)c(Cl)c1)Cc1nc(COC)no1,-20.98
8,COC(=O)c1cccc2nc([C@H]3CCN(Cc4ccccc4C)C3)oc12,33.14
9,CCS(=O)(=O)N1Cc2c(Cn3cccc3)nn(C(C)C)c2C1,-24.79
10,NC(=O)c1ccc(OCCCN2C[C@H](C3CC3)[C@@H](N)C2)cc1,9.56
11,FC(F)(F)c1[nH]nc2c1CN(Cc1ccccc1)CC2,57.77
12,CCN(Cc1ccco1)C(=O)NCc1nnc2n1CCC2,11.78
13,Fc1ccc(-c2nc(CN3CCOC(Cn4cccn4)C3)co2)cc1 (stereo not given),-17.31
14,COC(=O)c1ccc(NC(C)c2ccc3c(c2)CCC(=O)N3)nn1 (stereo not given),34.22
15,c1csc(CN2CCOCC3(CCN(C4CCOCC4)C3)C2)n1 (stereo not given),2.71
16,CN(CC(=O)N(CCC#N)c1ccccc1)C1CCc2ccccc21 (stereo not given),-25.33
17,CS(=O)(=O)CCC(=O)NC1(c2cccc(C(F)(F)F)c2)CCC1,61
18,CCN(CCn1cccn1)Cc1nc(-c2ccc(F)cc2)oc1C,-11.66
19,COc1c(CNC2CCN(C(=O)C(C)C)CC2)c(C(C)C)nn1C,11.2
20,CC(C)C(=O)N1CC[C@H]2N(C)CC[C@@]2(C(=O)Nc2ccccc2)CC1,17.69
21,O=C(NCc1ccccn1)c1cncc(C2CCCN2)n1 (stereo not given),20.28
22,COc1cccc([C@H]2CN(C(C)=O)[C@@H]3CCN(Cc4ccsc4)C[C@H]23)c1,-24.17
23,O=C(N1CCOCC1)N1CCc2ncnc(NC3CCC3)c2CC1,24.36
24,Cc1noc(-c2ccc(N3CCC(C(=O)N4CCCC4)CC3)nc2)n1,51.96

row,Compound,INHIBITION [%]
1,O=C(O)c1ccccc1-n1cnc(CN2CCc3ccccc3C2)c1,51.03
2,CCc1noc(C(C)N2CCN(c3ccc(C#N)cn3)CC2)n1 (stereo not given),-30.71
3,O=C(N[C@H]1COC[C@@H]1N1CCCC1)c1c[nH]nc1C1CCCCC1,77.54
4,CC(C#N)CNS(=O)(=O)c1ccc(F)c(Br)c1 (stereo not given),-27.36
5,c1ccc2nc(CN3CCCC3c3noc(C4CC4)n3)ccc2c1 (stereo not given),0.74
6,Cc1ncc(CNC(=O)N(C)C2CCN(c3ccccc3)C2=O)s1 (stereo not given),-16.12
7,CC1CCN(CCCNC(=O)NC(C)c2nncn2C)CC1 (stereo not given),6.3
8,COC1CN(C(=O)OCC(C)C)CCC(=O)N(C)c2ccccc21 (stereo not given),-16.76
9,Cc1cccc(N(CCC(N)=O)CC(=O)Nc2ccccc2)c1,50.31
10,Cc1nc(-c2cccnc2)ncc1C(=O)N1CCCCC(N)C1 (stereo not given),6.22
11,COc1ccc(CC(=O)N2CCCC(Cn3cc(CN)nn3)C2)cc1 (stereo not given),12.43
12,Cc1cccc(C(=O)Nc2cccc3c2CCCC3)n1,-25.13
13,Cc1nc(C2CCCN2Cc2ccon2)no1 (stereo not given),1.63
14,CCn1nc2c(cc1=O)CN(Cc1nc(-c3ccccn3)no1)CC2,-27.03
15,COc1cc(C#N)ccc1OC12CCCN(CC1)C2 (stereo not given),63.83
16,COc1cc(NC(=O)NCc2ccccn2)cc(OC)c1,52.08
17,CC(C)N(CCCNC(=O)C1CCCN(C(N)=O)C1)S(C)(=O)=O (stereo not given),26.18
18,Oc1cccc(CN2CCN(C3CCc4ccccc4C3)CC2)c1 (stereo not given),-5.87
19,Cc1noc([C@H]2C[C@H]3OCC[C@H]3N(Cc3ccncc3)C2)n1,29.81
20,CCN(CC)S(=O)(=O)N1CCC(c2nccn2Cc2ccccn2)CC1,-28.42
21,COCCNC(=O)C1CCCN(c2ccc3nncn3n2)C1 (stereo not given),-56.23
22,COc1cc(CNC(=O)Nc2nnc(C3CC3)s2)ccc1O,53.61
